We go through 20 compounds from PubChem BioAssay.

Usually inhibition stands for the relative decrease from the control value, in per cent.

The structures appear in SMILES notation. Values without a mark were called inactive. For some of these results: Results with a measured potency or affinity are listed apart. Activity calls are given as the source filed them. Unless noted, the rule behind the calls is not given here.

Test [1] in a line: antimalarial activity against Dd2 strain (AID 2302;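 active = growth inhibition above 50% at the single 2 µM test dose, taken to imply half-maximal potency below 2 µM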;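 note: 0% = DMSO untreated growth and 100% = chloroquine plus artemisinin killed control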). The conditions noted are these: P. falciparum Dd2 in RBCs, LDH growth readout, 72 h; at 2 µM; active compounds read high.
The nature of test [2]: HepG2 cytotoxicity, primary screen, cytotoxicity control for P. falciparum antimalarial project, cell-based, ATP luminescence (AID 2303;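 active = inhibition above 50%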;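 note: 0% = DMSO wells and 100% = digitonin-killed cells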). To be noted: HepG2 viability, 24-48 h, at 10 µM, active compounds read high.
In test [3] the target is L-lactate dehydrogenase (Plasmodium falciparum (isolate CDC / Honduras)) (UniProt Q27743). The experiment in a line: PfLDH activity inhibition – cell lysate, 3D7 strain, counter-screen for P. falciparum growth inhibition project (AID 2304).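 Note: 0% = vehicle and 100% = reference inhibitor.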 The conditions noted are these: P. falciparum 3D7 crude extract, LDH APAD/NBT absorbance; at 2 µM; active compounds read high.
Chain of L-lactate dehydrogenase (Plasmodium falciparum (isolate CDC / Honduras)) (Q27743 whole entry, looked up): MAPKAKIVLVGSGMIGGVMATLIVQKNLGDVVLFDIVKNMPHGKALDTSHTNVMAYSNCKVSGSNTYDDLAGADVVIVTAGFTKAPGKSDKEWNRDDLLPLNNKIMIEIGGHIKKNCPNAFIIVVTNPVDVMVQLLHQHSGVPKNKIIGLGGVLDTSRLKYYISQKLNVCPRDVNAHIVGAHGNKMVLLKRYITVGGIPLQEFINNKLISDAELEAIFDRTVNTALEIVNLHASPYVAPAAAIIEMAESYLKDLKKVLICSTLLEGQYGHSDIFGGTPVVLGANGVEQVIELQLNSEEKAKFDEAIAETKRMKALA
Test [4] can be described thus: inhibition of 3D7 malaria parasite growth – strain 3D7 (AID 2306).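 Note: 0% = DMSO wells and 100% = chloroquine plus artemisinin control wells.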 The conditions noted are these: P. falciparum 3D7 erythrocytic growth, LDH absorbance, 72 h; at 2 µM; active compounds read high.
Test [5] addresses Calcium-dependent protein kinase 1 (Plasmodium falciparum (isolate 3D7)) (UniProt P62344). The experiment in a line: PfCDPK1 kinase inhibitors, biochemical, TCAMS library (AID 1159585; cut-off not given, nearly all actives have IC50 up to about 0.98 µM;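 note: inhibitors leave more ATP so luminescence rises with inhibition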). To be noted: recombinant PfCDPK1, Kinase-Glo ATP depletion luminescence. (In Kinase-Glo more light means more ATP remaining.)
Test [6] has as its target Plasmodium falciparum protein kinase 6 (PK6, PF3D7_1337100) (UniProt Q8IDW1). The experiment in a line: PfPK6 kinase inhibitors, biochemical, TCAMS library (AID 1159586). The conditions noted are these: recombinant PfPK6, Kinase-Glo ATP depletion luminescence.
Test [7] has as its target Protein kinase 7 (PK7), Plasmodium falciparum 3D7 (PF3D7_0213400) (UniProt Q7YTF7). The experiment in a line: inhibition of Plasmodium PK7 catalytic activity – biochemical, TCAMS antimalarial set, Kinase-Glo luminescence (AID 1159587). The conditions noted are these: recombinant PfPK7, Kinase-Glo ATP depletion luminescence.
Test [8] addresses Calcium-dependent protein kinase 4 (Plasmodium falciparum (isolate 3D7)) (UniProt Q8IBS5). Put plainly: PfCDPK4 kinase inhibitors, biochemical, TCAMS library (AID 1159588; cut-off not given, nearly all actives have IC50 up to about 0.91 µM). The conditions noted are these: recombinant PfCDPK4, Kinase-Glo ATP depletion luminescence.

Chain of Protein kinase 7 (PK7), Plasmodium falciparum 3D7 (PF3D7_0213400) (Q7YTF7 1-343): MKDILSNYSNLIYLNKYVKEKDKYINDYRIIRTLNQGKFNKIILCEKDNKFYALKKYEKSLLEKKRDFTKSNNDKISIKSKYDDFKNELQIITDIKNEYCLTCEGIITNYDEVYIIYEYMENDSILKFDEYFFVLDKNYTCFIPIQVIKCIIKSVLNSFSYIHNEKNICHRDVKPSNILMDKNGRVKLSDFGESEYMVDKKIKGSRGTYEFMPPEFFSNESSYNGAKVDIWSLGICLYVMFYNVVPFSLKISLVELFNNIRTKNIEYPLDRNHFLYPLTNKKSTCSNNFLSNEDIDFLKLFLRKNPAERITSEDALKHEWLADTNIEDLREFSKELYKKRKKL
Chain of Calcium-dependent protein kinase 1 (Plasmodium falciparum (isolate 3D7)) (P62344 whole entry, looked up): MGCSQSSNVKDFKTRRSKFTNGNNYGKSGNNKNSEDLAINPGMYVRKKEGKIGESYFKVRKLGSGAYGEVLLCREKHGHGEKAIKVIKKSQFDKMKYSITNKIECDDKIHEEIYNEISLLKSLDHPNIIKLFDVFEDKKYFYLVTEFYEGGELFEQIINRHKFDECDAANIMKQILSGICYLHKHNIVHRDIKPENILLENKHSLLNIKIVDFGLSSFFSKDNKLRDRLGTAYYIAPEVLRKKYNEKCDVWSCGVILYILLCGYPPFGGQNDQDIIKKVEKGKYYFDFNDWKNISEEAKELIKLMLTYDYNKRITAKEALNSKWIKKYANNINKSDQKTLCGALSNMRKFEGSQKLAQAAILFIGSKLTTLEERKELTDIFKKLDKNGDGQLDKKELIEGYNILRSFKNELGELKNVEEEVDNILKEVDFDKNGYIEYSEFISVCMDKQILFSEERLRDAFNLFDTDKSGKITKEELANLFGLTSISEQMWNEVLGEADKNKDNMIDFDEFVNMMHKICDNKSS
Chain of Plasmodium falciparum protein kinase 6 (PK6, PF3D7_1337100) (Q8IDW1 1-305): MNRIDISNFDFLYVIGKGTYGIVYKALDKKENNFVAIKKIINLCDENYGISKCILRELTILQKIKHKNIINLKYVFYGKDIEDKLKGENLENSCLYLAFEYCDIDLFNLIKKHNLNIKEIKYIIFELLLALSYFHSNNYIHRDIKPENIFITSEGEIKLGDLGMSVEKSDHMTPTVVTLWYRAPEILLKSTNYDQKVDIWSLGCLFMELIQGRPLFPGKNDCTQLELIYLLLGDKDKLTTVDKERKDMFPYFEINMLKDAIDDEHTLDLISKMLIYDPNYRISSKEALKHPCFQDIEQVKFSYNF
Chain of Calcium-dependent protein kinase 4 (Plasmodium falciparum (isolate 3D7)) (Q8IBS5 whole entry, looked up): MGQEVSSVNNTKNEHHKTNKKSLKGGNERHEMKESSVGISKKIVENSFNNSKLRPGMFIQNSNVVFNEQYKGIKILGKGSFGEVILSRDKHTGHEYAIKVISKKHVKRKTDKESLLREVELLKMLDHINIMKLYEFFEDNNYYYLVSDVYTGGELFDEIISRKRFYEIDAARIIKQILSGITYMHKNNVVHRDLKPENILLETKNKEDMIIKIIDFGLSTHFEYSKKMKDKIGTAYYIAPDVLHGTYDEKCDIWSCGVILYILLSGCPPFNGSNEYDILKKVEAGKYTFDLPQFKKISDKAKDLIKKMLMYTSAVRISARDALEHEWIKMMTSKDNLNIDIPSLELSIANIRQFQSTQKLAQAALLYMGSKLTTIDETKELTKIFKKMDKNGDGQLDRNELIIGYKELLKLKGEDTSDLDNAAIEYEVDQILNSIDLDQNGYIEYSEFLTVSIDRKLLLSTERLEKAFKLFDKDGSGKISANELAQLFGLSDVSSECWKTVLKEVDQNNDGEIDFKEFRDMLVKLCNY

For `O=C(NCc1ccccc1)c1ncn(CCCN2CCC(N3CCCC3)CC2)c1-c1ccc(Cl)c(Cl)c1`, the growth inhibition is 36% in test [1] and 89% (active) in test [4]. The inhibition was 8% in test [2] and 3% in test [3]. In addition, the outcome in test [5], in test [6], in test [7] and in test [8] was inactive.

Consider `Nc1c2c(nc3ccc(NC(=O)c4ccccc4)cc13)CCCC2`, for which the growth inhibition in test [1] was 8%; in test [4] it was 99% (active). For the same compound, the inhibition in test [2] is 0%; in test [3], -8%. Besides, the outcome in test [5], in test [6], in test [7] and in test [8] was inactive.

Consider `CCc1ccc(C2CCN(CCCCNC(=O)c3ccc(NC(=O)c4ccc(Cl)cc4)cc3)CC2)cc1`, for which the figures for the growth inhibition in test [1] and in test [4] were 63% (active) and 100% (active), respectively. In addition, the inhibition in test [2] was 15%; in test [3], -3%. The result in test [5], in test [6], in test [7] and in test [8] was inactive.

As for `CN(C)CCN(Cc1ccccc1)c1ccc([N+](=O)[O-])cc1C(F)(F)F`, the growth inhibition in test [1] is 89% (active); in test [4] it was 96% (active). Also, the inhibition in test [2] is 40%; in test [3] it was -8%. In addition, the outcome in test [5], in test [6], in test [7] and in test [8] was inactive.

As for `O=C(N[C@@H](Cc1ccccc1)C(=O)NCCN1CCCC1)c1ccc(O)c(-c2ccc(Cl)c(Cl)c2)c1`, the growth inhibition was 46% in test [1] and 95% (active) in test [4]. Besides, the inhibition in test [2] is 8%; in test [3], -2%. Besides, the outcome in test [5], in test [6], in test [7] and in test [8] was inactive.

Regarding `CCCCCCCCOc1c(OCC)cc(Cc2cnc(N)nc2N)cc1OCC`, the growth inhibition was -1% in test [1] and 80% (active) in test [4]. For the same compound, the inhibition in test [2] is 25%; in test [3], 3%. The result in test [5], in test [6], in test [7] and in test [8] was inactive.

As to `Cc1ccc(-c2cc(C(=O)Nc3ccc(S(=O)(=O)N4CCCCC4)cc3)[nH]n2)c(O)c1`, the growth inhibition in test [1] is 92% (active); in test [4], 97% (active). Moreover, the inhibition is 6% in test [2] and -5% in test [3]. The result in test [5], in test [6], in test [7] and in test [8] was inactive.

Consider `O=c1cc(NCCCNCc2cccc(Oc3ccccc3)c2)[nH]c2ccccc12`, for which the growth inhibition in test [1] was 67% (active); in test [4] it was 93% (active). Also, the inhibition is -4% in test [2] and -1% in test [3]. The result in test [5], in test [6], in test [7] and in test [8] was inactive.

As for `N#Cc1ccc(NC(=Nc2ccccc2Br)N(C2CCCCC2)C2CCCCC2)c(O)c1`, the growth inhibition was 96% (active) in test [1] and 99% (active) in test [4]. In addition, the inhibition in test [2] and in test [3] was 4% throughout. The result in test [5], in test [6], in test [7] and in test [8] was inactive.

As to `COc1ccc2nccc([C@@H](O)CN3CCC(NC(=O)C(c4ccccc4C)N4CCC(Cc5ccccc5)CC4)CC3)c2c1` (stereo not given in full), the growth inhibition in test [1] was 97% (active); in test [4], 102% (active). The inhibition in test [2] is 10%; in test [3], 3%. Besides, the outcome in test [5], in test [6], in test [7] and in test [8] was inactive.

On to `CC(=O)c1ccc(-c2ccc(C(=O)NCCCCN3CCC(c4ccc5c(c4O)CCCC5)CC3)cc2)cc1`, for which the growth inhibition was 83% (active) in test [1] and 100% (active) in test [4]. The inhibition in test [2] was 87% (active); in test [3], 1%. In addition, the result in test [5], in test [6], in test [7] and in test [8] was inactive.

For the compound `COc1ccc2ccc(OC)c(CNCCCCCCNCc3c(OC)ccc4ccc(OC)cc34)c2c1`, the growth inhibition was 32% in test [1] and 101% (active) in test [4]. Also, the inhibition was 100% (active) in test [2] and -6% in test [3]. Besides, the outcome in test [5], in test [6], in test [7] and in test [8] was inactive.

For `CS(=O)(=O)CCNCc1ccc(-c2ccc3c(Nc4ccc(F)cc4Cl)ccnc3c2)o1`, the growth inhibition is 98% (active) in test [1] and 100% (active) in test [4]. Moreover, the inhibition in test [2] was 29%; in test [3], 0%. Also, the result in test [5], in test [6], in test [7] and in test [8] was inactive.

On to `CC(=O)Nc1ccc(C(=O)Nc2cccc(-c3ccc(-c4nc5ccc(F)cc5[nH]4)cc3)c2)cn1`, for which the growth inhibition in test [1] and in test [4] was 99% (active) in each case. Besides, the inhibition in test [2] was 10%; in test [3], -6%. In addition, the result in test [5], in test [6], in test [7] and in test [8] was inactive.

On to `O=C(Cn1c(SCc2cccc(F)c2F)cc(=O)c2ccccc21)N(Cc1ccc(-c2ccc(C(F)(F)F)cc2)cc1)C1CCN(CCO)CC1`, for which the growth inhibition in test [1] was 81% (active); in test [4] it was 89% (active). For the same compound, the results for the inhibition in test [2] and in test [3] were 50% (active) and 4%, respectively. In addition, the outcome in test [5], in test [6], in test [7] and in test [8] was inactive.

For the compound `CN(C)c1cc(NC(=O)Nc2ccc(SC(F)(F)F)cc2)c2ccccc2n1`, the growth inhibition in test [1] and in test [4] was 100% (active) throughout. The results for the inhibition in test [2] and in test [3] were 22% and -4%, respectively. Moreover, the outcome in test [5], in test [6], in test [7] and in test [8] was inactive.

In the case of `Cc1cc(NCCc2ccccc2)nc(/N=C(\N)Nc2cccc([N+](=O)[O-])c2)n1`, the growth inhibition in test [1] was 101% (active); in test [4] it was 102% (active). The results for the inhibition in test [2] and in test [3] were 21% and -2%, respectively. Moreover, the result in test [5], in test [6], in test [7] and in test [8] was inactive.

On to `O=C(NCCCCN1CCC(c2ccc3ccccc3c2)CC1)c1ccc(NC(=O)c2ccc(Cl)cc2)cc1`, for which the growth inhibition in test [1] was 93% (active); in test [4] it was 102% (active). Moreover, the values for the inhibition in test [2] and in test [3] were 24% and -4%, respectively. The result in test [5], in test [6], in test [7] and in test [8] was inactive.

Take `Nc1ccc2c(N)c3ccccc3nc2c1`: the growth inhibition in test [1] is 74% (active); in test [4], 93% (active). Also, the figures for the inhibition in test [2] and in test [3] were 20% and -2%, respectively. In addition, the result in test [5], in test [6], in test [7] and in test [8] was inactive.

As to `COc1ccc(CCN(Cc2cccs2)C(=O)c2cc3sccc3n2C)cc1OC`, the growth inhibition in test [1] was 97% (active); in test [4] it was 94% (active). Further, the figures for the inhibition in test [2] and in test [3] were 0% and 1%, respectively. The result in test [5], in test [6], in test [7] and in test [8] was inactive.
